The text below walks through data of PubChem BioAssay AID588413 (Sanford-Burnham Center for Chemical Genomics, 2011).

The whole screen tested about 340,000 compounds, of which about 2,500 (0.74%) were called active.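 How the source made its calls: active means inhibition above about 55% (limit read from the data); inactive means the rest.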 The sample as a whole holds a higher share of actives than the screen did.

The assay in a line: Gli-Sufu pathway antagonists, primary screen, luciferase luminescence, Sufu-KO-LIGHT cells, uHTS (AID 588413).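 Further: 0% = DMSO-treated cells and 100% = wells with medium but no cells.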 Conditions: Sufu-KO-LIGHT fibroblasts, Gli luciferase reporter luminescence; at 5 µM; stronger effect = higher value. (In a reporter assay the amount or activity of a reporter protein is the signal.)
Regarding `Cc1cc(NC(=O)CN2CCCC(C)C2)n(-c2nc3ccccc3s2)n1` (configuration not stated), the inhibition is 20% (inactive).
The figure for `Cc1ccc(SC(=O)COc2ccc(C)c(C)c2)cc1` is -16.4% (inactive); for `COc1ccccc1N1CCN(Cc2cc(OC)c3c(c2)OCO3)CC1` it is 60.1% (active); for `CSc1ncccc1C(=O)Nc1ccc(C)cn1` it is -28.8% (inactive).
The result for `O=C1NNC(c2ccccc2)=N/C1=C\c1ccc(Cl)cc1` reads 5.34% (inactive); that for `O=S(=O)(Cc1ccc(Cl)cc1Cl)c1ccc(Cl)cc1`, -10.2% (inactive).
The figure for `CCn1c(C)cc(=O)cc1-c1ccc(Cl)cc1` is 8.82% (inactive); for `CN(C)CCCN(C(=O)c1ccc(S(=O)(=O)N2CCCCCC2)cc1)c1nc2ccc(Br)cc2s1` it is 42.7% (inactive); for `CC(C)(C)c1ccc(C(=O)NCc2ccco2)cc1` it is -4.01% (inactive).
With `CCn1cc(C(=O)NCC2COc3ccccc3O2)c2cc(OC)c(OC)cc2c1=O` (configuration not stated), the inhibition was 10.7% (inactive).
Regarding `CCOc1ccc(NS(=O)(=O)c2ccc(C)c(C(N)=O)c2)cc1`, the inhibition was 29.7% (inactive).
As for `COc1cccc(OCc2cc(C(=O)N3CCN(C(=O)c4ccco4)CC3)no2)c1`, the inhibition was -5.15% (inactive).
`Cc1ccc(NC(=O)c2cccc(S(=O)(=O)N3CCCc4ccccc43)c2)nc1`: the inhibition was -3.22% (inactive).
Turning to `CC(=O)Nc1cccc(OCC(=O)/C=C2\N(C)c3ccccc3C2(C)C)c1`, the inhibition was 56.5% (active).
The figure for `O=C(NC1CCc2ccccc21)C12CN(Cc3ccccc3)CC1C(c1cccc([N+](=O)[O-])c1)=NO2` (configuration not stated) is 6.88% (inactive); for `CC1=NNC(=O)C1CCC(=O)N/N=C(\C)c1ccc(Cl)cc1` (configuration not stated) it is 3.52% (inactive).
As for `NC(=O)C1=C[C@@H](c2ccc3c(c2)OCO3)C[C@@H](OCCCCO)O1`, the inhibition is -4.81% (inactive).
As for `CC(C)(C)OC(=O)C[C@@H]1C/C=C\C[C@@H](CC(=O)N[C@H](CO)Cc2ccccc2)C(=O)NC[C@@H](c2ccccc2)OC1=O`, the inhibition was -21.7% (inactive).
As for `COc1cccc(CC(=NO)c2cccc(OC)c2)c1`, the inhibition was -2.96% (inactive).
Take `CC1(C)CC(=O)c2c(n(S(=O)(=O)c3ccccc3)c3ccc(NS(=O)(=O)c4ccccc4)cc23)C1`: the inhibition is 84.1% (active).
For the molecule `COc1cccc2cc(C(=O)N3CCN(C(=O)c4ccccc4)CC3)c(=O)oc12`, the inhibition is 0.62% (inactive).
Regarding `CC(=O)c1ccc(NC(=O)C(C)OC(=O)c2ccc(NS(=O)(=O)c3ccc4[nH]c(=O)[nH]c4c3)cc2)cc1` (configuration not stated), the inhibition is 7.04% (inactive).
The figure for `CCCCNCCS(=O)(=O)NCc1ccccc1` is -0.46% (inactive); for `N#Cc1cccc(NC(=O)C2CCCN(C(=O)c3ccc(Cl)cc3)C2)c1` (configuration not stated) it is 0.96% (inactive).
The result for `COc1ccc(OC)c(Cc2nnc(CCC(=O)NC3CCCC3)o2)c1` reads -18.7% (inactive); that for `COc1ccccc1N1CCN(C(=O)c2cc(=O)c3cc(C)ccc3o2)CC1`, 7.53% (inactive); that for `CC1CCCN(CC(O)COCc2ccccc2)C1` (configuration not stated), 12.2% (inactive).
With `COc1ccc(Cl)cc1S(=O)(=O)N1CCN(CC(=O)C(C)(C)C)CC1`, the inhibition is -2.82% (inactive).
The result for `CCN(CC)CCCC(C)n1c2nc(=O)[nH]c(=O)c-2nc2cc(Cl)ccc21` (configuration not stated) reads 83.6% (active); that for `CC(C)=NN1C(=O)c2ccccc2NC1(C)C`, 0.06% (inactive); that for `COc1ccccc1-c1nnc(NC(=O)c2cccc(N3C(=O)CCC3=O)c2)o1`, -6.14% (inactive).
With `CCOC(=O)CN(C(=O)COc1nc(-c2ccccc2)cc(C)c1C#N)c1ccc(F)cc1`, the inhibition is 5.59% (inactive).
The figure for `Cc1nnc(N/N=C/c2ccccn2)[nH]c1=O` is 62.7% (active).
On to `CCOC(=O)CNC(=O)N1c2ccccc2Sc2ccccc21`, for which the inhibition is 2.43% (inactive).
The figure for `CC(C)OC(=O)c1ccc(NCc2cc(O)ccc2O)cc1Cl` is -6.82% (inactive); for `NC(=O)N1CCCC1C(=O)Nc1ccc(Cl)c(Cl)c1` (configuration not stated) it is 1.62% (inactive); for `CCN(CCO)C(=S)Nc1cc(C(=O)OC)ccc1C(=O)OC` it is 96.9% (active).
`O=C(CN(C(=O)c1csnn1)c1cccc(Cl)c1)NC1CCCC1`: the inhibition was -16.6% (inactive).
The result for `O=C(C[C@H]1C/C=C\C[C@@H](NC(=O)OCC2c3ccccc3-c3ccccc32)C(=O)O[C@@H](c2ccccc2)CNC1=O)N[C@H](CO)Cc1ccccc1` reads 60.2% (active); that for `CC(=O)c1ccc(S(=O)(=O)NCCC(=O)N2CCN(c3ccccn3)CC2)cc1`, -5.24% (inactive).
As to `CCOC(=O)C1=C(C)c2ccccc2OC1(C)C(=O)OCC` (configuration not stated), the inhibition is -1.26% (inactive).
For `O=C(CCN1CCCO1)N1CCCC(N2CCN(c3cccc(C(F)(F)F)c3)CC2)C1` (configuration not stated), the inhibition is 8.15% (inactive).
For `Cc1ccccc1N1CCN(CC(=O)NCc2ccc(Cl)cc2)CC1`, the inhibition was 6.04% (inactive).
The figure for `COc1ccc(C(=O)NC2CCCc3c2cnn3-c2cccc(C)c2C)c(OC)n1` (configuration not stated) is 57% (active); for `Cn1c(=O)c2c(nc(OCc3cccnc3)n2Cc2ccccc2)n(C)c1=O` it is 8.04% (inactive).
On to `Cc1cc(C)c(NC(=O)CSc2nc3ccncc3[nH]2)c(C)c1`, for which the inhibition was -7.29% (inactive).
For the molecule `CN(/N=C/c1ccccc1)C(=S)c1ccccc1`, the inhibition was 2.13% (inactive).
The result for `C=CCNC(=O)COc1coc(CN2CCN(Cc3ccccc3)CC2)cc1=O` reads 3.43% (inactive); that for `CC[C@]12c3[nH]c4ccc(OC)cc4c3CCN1C(=O)C(CC(=O)NCc1ccco1)C[C@@H]2C(=O)N1CCN(C(=O)C2CC2)CC1` (some centres not stated), -2.82% (inactive).
On to `CC(=O)OC(C)C[N+](C)(C)C` (configuration not stated), for which the inhibition is 15.8% (inactive).
The result for `Cc1coc2c1c(C)cc1oc(=O)c(CC(=O)NCC(=O)N[C@H](C(=O)O)C(C)C)c(C)c12` reads 23.9% (inactive); that for `COCCN(Cc1ccccc1)C(=O)Cc1ccc(S(=O)(=O)N2CCOCC2)s1`, 4.55% (inactive); that for `Cc1ccc(S(=O)(=O)N2C[C@@H]3CCCC[C@@H]3[C@@H](C)[C@H]2c2cn(Cc3ccccc3)c3ccc(F)cc23)cc1`, 72.8% (active).
`CC(=O)c1cc(-c2ccccc2)n(CCC(=O)NC2CCCCCC2)c1C`: the inhibition is 1.89% (inactive).
For `O=C(N=C1SC2CS(=O)(=O)CC2N1c1cc(Cl)ccc1Cl)C1CC1` (configuration not stated), the inhibition was 6.54% (inactive).
The result for `COc1cc(Cl)c(C)cc1NC(=O)CN1CCCCCC1` reads 40.6% (inactive); that for `Cn1cnc2c1c(=O)n(Cc1ccccc1C#N)c(=O)n2C`, 6.5% (inactive).
The figure for `NC(=O)C1(Nc2ccccc2Cl)CCCC1` is 4.9% (inactive); for `COc1ccc(Cc2nnc(SC)[nH]c2=O)cc1` it is -8.83% (inactive).
The result for `Cc1cc(C(=O)CSc2nc(N)cc(=O)[nH]2)c(C)n1-c1cccc(F)c1` reads 56.6% (active); that for `CCC1CCCCN1C(=O)CSc1nc2c(c(=O)n1C)SC(C)C2` (configuration not stated), 1.3% (inactive).
`CCOC(=O)c1ccc(S(=O)(=O)N(CCO)Cc2cc3cc(OC)c(OC)cc3[nH]c2=O)cc1`: the inhibition is 1.66% (inactive).
Take `O=C(O)C(c1cccs1)C1(O)CCCCC1` (configuration not stated): the inhibition was 6.95% (inactive).
The result for `COc1cc(C(=O)OC(C)C(=O)NCC2CCCCC2)cc(NC(=O)c2ccco2)c1OC` (configuration not stated) reads 61.1% (active); that for `CC(=O)N1CCCc2cc(S(=O)(=O)N3CCCC(C(=O)NCc4ccc(Cl)cc4)C3)ccc21` (configuration not stated), 27% (inactive).
Turning to `COc1ccc(-n2nnc3c(=O)n(CC(=O)OCc4ccccc4)cnc32)cc1`, the inhibition is 1.46% (inactive).
The figure for `C/C(=N\NC(=O)c1ccccc1F)c1ccccn1` is 58.4% (active); for `CC(C)CC(=O)NC(=S)NNC(=O)c1cccc([N+](=O)[O-])c1` it is -4.7% (inactive); for `O=C(CCN1C(=O)c2ccccc2C1=O)C1=NN[C@@H]2C(=O)N(c3ccc(F)cc3)C(=O)[C@H]12` it is 27.5% (inactive).
As for `CC(C)c1ccc2c(c1)c(SC(C)(C)C)c(CC(C)(C)C(=O)O)n2Cc1ccc(Cl)cc1`, the inhibition was -0.1% (inactive).
As to `O=C1C(Cl)=C(N2CCOCC2)C(=O)N1c1ccccc1`, the inhibition was 0.4% (inactive).
The result for `Cc1c(C(=O)NCC(c2ccco2)N2CCCC2)oc2ccc(Cl)cc12` (configuration not stated) reads 16.9% (inactive); that for `CCOc1cccc(NC(=O)Cn2nc(-c3ccc4c(c3)OCCO4)ccc2=O)c1`, -1.4% (inactive); that for `O=C(O)c1ccc(N/N=C/c2ccc3ncccc3c2)cc1`, 67% (active).
The result for `Cc1sc2nc(SCCO)n(-c3ccccc3)c(=O)c2c1C` reads 3.29% (inactive); that for `COc1ccc(NC(=O)CCC(=O)Nc2cc(OC)c(NC(=O)c3ccco3)cc2OC)c(OC)c1`, 15.2% (inactive).
The result for `CC(C)OCC(O)CN1CCN(C(c2ccccc2)c2ccccc2)CC1` (configuration not stated) reads 76.8% (active); that for `Cc1cc([N+](=O)[O-])ccc1NCc1cccc([N+](=O)[O-])c1`, 8.75% (inactive); that for `N=C1C(c2nc3ccccc3s2)=C(O)CN1NC(=O)c1ccc([N+](=O)[O-])cc1`, -3.9% (inactive).
As for `OCC1(Cc2ccccc2C(F)(F)F)CCN(Cc2cccc3cnccc23)CC1`, the inhibition was 25.5% (inactive).
Regarding `CN(CC(=O)O)C(=O)c1ccccc1`, the inhibition is -17.4% (inactive).
Consider `Cc1ccc2nc(SCC(=O)NC3CCCC3)[nH]c2c1`, for which the inhibition was 19.8% (inactive).
The figure for `CN1CCN(CCC(=O)N/N=C/C=C2\N(C)c3ccccc3C2(C)C)CC1` is 29.6% (inactive); for `Cc1ccc(NC(=O)CN(C)CC(=O)Nc2cccc(F)c2)cc1[N+](=O)[O-]` it is 67.2% (active).
The figure for `O=C(COc1cccc(Cl)c1)NCc1ccccc1` is 5.34% (inactive); for `Cn1c(N)c(C(=O)COC(=O)/C=C/c2ccc(OC(F)F)cc2)c(=O)n(C)c1=O` it is 5.01% (inactive).
The result for `CCC(=C/c1sc2ccc3ccccc3c2[n+]1C)/C=C1\Sc2ccc3ccccc3c2N1C` reads 64.2% (active); that for `Cc1cc(C)c(C=NNc2nc3c([nH]2)c(=O)n(C)c(=O)n3C)c(C)c1`, 1.9% (inactive); that for `CCc1cccc2c3c([nH]c12)C(CC)(CC(=O)O)OCC3` (configuration not stated), -4.38% (inactive).
`CC1(C)CC2CC(C)(CN2c2ncnc3ccc(Br)cc23)C1` (configuration not stated): the inhibition is 62.2% (active).
On to `CS(=O)(=O)N1CCCC(C(=O)Nc2ccccc2C(F)(F)F)C1` (configuration not stated), for which the inhibition is -2.21% (inactive).
With `CCOC(=O)c1cnc(Nc2nc3ccccc3o2)nc1CSC(=S)N1CCCCC1`, the inhibition was 57.2% (active).

Usually inhibition stands for the change of the read-out against control, counted positive when it falls.
